The list is not random: actives were taken first. Their share in the collection is about 3.1%.
SIRT5 inh: SIRT5 desuccinylase inhibitors, primary screen, biochemical, fluorescence imaging, single point, set 5; inhibition, % at 15 µM; Purified SirT5, succinyl-peptide AMC, trypsin-coupled fluorescence; AID 652115, 2013; NAD-dependent protein deacylase sirtuin-5, mitochondrial (Homo sapiens), Q9NXA8; 330,000 tested, 1.1% active; in the data active means inhibition above about 15%
CASP6 VEID inh: human caspase-6 inhibitors, primary screen, biochemical, VEID-R110 fluorescence, single point, set 2; P55212; purified caspase-6, Z-VEID-R110 cleavage fluorescence; inhibition, % at 12.5 µM; 350,000 tested, 0.53% active; AID 686996, 2013;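 active means mean inhibition across replicates at least about 35%, with every replicate also reaching that limit, limit read from the data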
ERAP1 inh: human ERAP1 aminopeptidase inhibitors, primary screen, biochemical, single point, plate reader | recombinant ERAP1, Leu-AMC fluorescence, 60 min | inhibition, % at 10.7 µM | 340,000 tested, 0.15% active | Endoplasmic reticulum aminopeptidase 1 (Homo sapiens), Q9NZ08;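 active means mean replicate inhibition of at least 30%, or all replicates individually reaching that 30% level; inactive means mean below 30% and not every replicate reaching it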
FGF22 binding: binders of human FGF22 protein, primary screen, FGF22 synaptogenesis inhibitor project, biophysical, thermal shift, single point | activity (Tm shift, normalised), % at 9.99 µM | recombinant FGF22 thermal shift, SYPRO orange fluorescence; percent of sucrose octasulfate shift, DMSO zero | 340,000 tested, 1.5% active | Fibroblast growth factor 22 (Homo sapiens), Q9HCT0;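 active means mean Tm shift, scaled 0 neutral to 100 positive control, at about 1.3% or above, every replicate too, limit read from the data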
Hits are given with their value; - = inactive; . = no result shown.

SMILES	SIRT5 inh	CASP6 VEID inh	ERAP1 inh	FGF22 binding
CC1(C)C2CC=C(/C=N/NC(=O)c3ccccc3Br)C1C2 (stereo not given)	-	-	-	43.4
OC[C@H]1[C@@H](c2ccc(-c3ccccc3F)cc2)[C@H]2CN(Cc3cccnc3)CCCCN21	-	-	-	-
CN1C(=O)c2cc(NC(=O)Nc3ccccc3F)ccc2OC[C@H]2O[C@H](CC(=O)O)CC[C@H]21	.	.	.	-
C[C@@H]1CN([C@H](C)CO)S(=O)(=O)c2ccc(-c3ccc(F)cc3)cc2O[C@H]1CN(C)C(=O)Nc1ccccc1F	-	-	-	-
C[C@@H]1CN([C@@H](C)CO)C(=O)c2cc(NC(=O)Cc3cn(C)c4ccccc34)ccc2O[C@H]1CN(C)Cc1ccc(C(=O)Nc2ccccc2N)cc1	17	-	-	-
CN1CCC(=NNC(=O)C(=O)Nc2cccc(Br)c2)CC1	-	-	-	42.9
CC(C)OCCOc1ccc2oc(-c3ccco3)cc(=O)c2c1	-	35	-	-
COc1ccc(S(=O)(=O)Nc2ccc3c(c2)C(=O)N([C@H](C)CO)C[C@@H](C)[C@H](CN(C)C(=O)Nc2ccc(F)cc2)O3)cc1	-	-	-	-
COc1ccccc1-c1noc(CSc2nc(N)cc(=O)[nH]2)n1	-	-	-	43.0
C[C@H](CO)N1C[C@H](C)[C@@H](CN(C)C(=O)Nc2ccc(F)cc2)OCc2ccccc2-c2c(n(C)c3ccccc23)C1=O	15	-	-	-
Fc1ccc(-c2ncc3ccccn23)cc1	-	-	-	-
CC(C)(C)[S@](=O)N1Cc2cc(C(=O)NCc3ccc4c(c3)OCO4)nc(-c3cccc(-c4ccncc4)c3)c2[C@@H]1CCO	-	-	-	-
N/C(=N\OC(=O)c1cccc2ccccc12)c1ccc(Br)cc1	-	-	-	44.0
C[C@H]1CCCCO[C@H](CN(C)Cc2ccccc2)[C@@H](C)CN([C@@H](C)CO)C(=O)c2cc(NC(=O)c3ccncc3)ccc2O1	-	-	-	-
Cc1cccc(NC(=S)NNC(=O)c2ccc(O)cc2O)c1C	-	-	-	2.3
Cc1ccc(NC(=S)NC2CCCCC2)cc1S(=O)(=O)N(C)C	-	-	-	2.7
O=C(O)CCNc1nc(C(F)(F)F)nc2ccccc12	48	-	-	-
O=C(Nc1cc(F)ccc1F)N[C@@H]1CC[C@H](CCn2cc(C3CCCC3)nn2)O[C@@H]1CO	-	-	-	.
Cc1ccc(NC(=O)CCS(=O)(=O)c2cc3[nH]c(=O)c(=O)[nH]c3cc2C)cc1	-	37	-	-
COc1ccc(C[C@](C)(N)C(=O)O)cc1OC	-	-	-	-
CCC(=O)N(C)C[C@H]1Oc2cc(C#CCN(C)C)ccc2S(=O)(=O)N([C@@H](C)CO)C[C@@H]1C	-	-	-	-
C[C@@H]1CN([C@@H](C)CO)C(=O)Cc2cc(NS(C)(=O)=O)ccc2O[C@H]1CN(C)Cc1ccc(C(=O)O)cc1	-	-	-	-
COCCNC(=O)CN1C(=O)NC2(CCCCCC2)C1=O	17	-	-	-
O=C(O)CN1C(=O)/C(=C\c2ccccc2OCc2ccc(Cl)cc2Cl)SC1=S	-	52	-	-
COC(c1ccccc1)c1nnc(CCC(=O)N(C)C(C2CC2)C2CC2)o1 (stereo not given)	15	-	-	44
SMILES	SIRT5 inh	CASP6 VEID inh	ERAP1 inh	FGF22 binding
COCCN(CC(=O)Nc1cccc(C)c1C)C(=O)CN1C(=O)NC2(CCCCC2)C1=O	-	-	45	-
CO[C@@H]1CN(C)C(=O)c2ccc(NC(=O)C3CC3)cc2OC[C@@H](C)N(C)C[C@H]1C	.	99	-	-
C[C@H](CO)N1C[C@H](C)[C@@H](CN(C)C(=O)Cc2ccccc2)OCCCC[C@H](C)Oc2ccc(NC(=O)c3ccccc3)cc2C1=O	-	-	-	-
Cc1ccc(C(=O)OCC(=O)NCCc2ccc(S(N)(=O)=O)cc2)o1	.	-	-	43.4
CCC(=O)Nc1ccc2c(c1)OC[C@@H](C)N(C(C)=O)C[C@H](C)[C@H](OC)CN(C)C2=O	-	-	-	-
Nc1[nH]c(C(=O)c2ccccc2)c(-c2ccc(Cl)c(F)c2)c1C(=O)NCCc1c[nH]c2ccccc12	38.7	-	-	-
O=C(C1CC1)N1CC(=O)N2[C@H](CO)[C@@H](c3ccc(C#Cc4cccc(F)c4)cc3)[C@@H]2C1	-	-	-	.
C[C@H]1CN([C@@H](C)CO)C(=O)c2cc(NS(=O)(=O)c3ccccc3)ccc2O[C@@H]1CN(C)Cc1ccc(Oc2ccccc2)cc1	-	-	-	-
N#C[C@H]1[C@@H](c2ccccc2-c2ccccc2F)[C@@H](CO)N1C(=O)C1CC1	-	-	-	-
C[C@H]1CCCCO[C@@H](CN(C)CC2CCCCC2)[C@@H](C)CN([C@@H](C)CO)C(=O)c2cc(NC(=O)Nc3ccc4c(c3)OCO4)ccc2O1	-	-	-	1.7
Clc1ccc(-c2cn3cc(Cl)ccc3n2)cc1	-	-	-	-
C[C@H](O)C#Cc1ccc2c(c1)O[C@@H](CN(C)C(=O)c1ccccc1)[C@H](C)CN([C@@H](C)CO)S2(=O)=O	-	-	-	-
COc1cccc(NC(=O)COC(=O)C2CCN(S(=O)(=O)c3cccs3)CC2)c1	-	-	-	43
CC(NC(=O)CSCc1ccc(Br)cc1)c1ccccc1 (stereo not given)	-	-	-	.
CCOP(=O)(c1ccccc1)c1nc(-c2ccccc2C)oc1NCc1ccccc1 (stereo not given)	-	-	.	-
C[C@H](CO)N1C[C@H](C)[C@@H](CN(C)Cc2ccc(Oc3ccccc3)cc2)Oc2ccc(NC(=O)CCC(F)(F)F)cc2C1=O	-	-	-	-
O=C(NCC[C@H]1CC[C@@H](NC(=O)C2CC2)[C@@H](CO)O1)c1ccc(F)cc1	-	-	-	-
Cn1cnc(S(=O)(=O)N2CC[C@@H]3[C@@H](CO)Nc4ccc(C#Cc5ccc(F)cc5)cc4[C@@H]32)c1	-	-	-	-
Cc1cccc(C(=O)N2CCN=C2SCc2ccc([N+](=O)[O-])cc2)c1	-	.	-	-
Cc1cc(C2C(=O)c3ccccc3C2=O)c(C)c(C)c1C	19	-	-	-
COc1ccc(/C=N/NC(=O)c2cccc(NC(=O)c3ccccc3Cl)c2)cc1OC	-	-	-	43.5
Cc1ccc(/C=N/NC(=O)c2nnn(-c3nonc3N)c2CSc2ccccc2)o1	-	-	-	42.9
C[C@H](CO)N1C[C@H](C)[C@H](CN(C)S(=O)(=O)CC(F)(F)F)OCc2ccccc2-c2c(n(C)c3ccccc23)C1=O	-	-	-	-
Cc1ccc2nc(N3C(=O)C(O)=C(C(=O)c4ccco4)C3c3ccc(O)cc3)sc2c1 (stereo not given)	-	-	-	-

Screens from PubChem.
